Assay outcomes: PubChem BioAssay, National Center for Advancing Translational Sciences (NCATS)
Cycloheximide cs: Cycloheximide Counterscreen for Small Molecule Inhibitors of Shiga Toxin; cell reporter, cycloheximide protein synthesis inhibition counterscreen; AID 2314, 2010; 300,000 compounds, 12% hits; max response, %; in the data active = max response mostly above about 13%, no sharp cut-off; inactive = mostly below about 14%; also: read at 38.3 µM for the half of the compounds with a filed dose; 0% is about no effect
Pf growth 96h: Primary qHTS for delayed death inhibitors of the malarial parasite plastid, 96 hour incubation; 320,000 compounds, 6.9% hits; Potency, µM (top dose mostly 28.7 µM), for the others: at the top dose activity change, negative = inhibition, hits mostly inhibitors; P. falciparum luciferase reporter growth, 96 h; also: potency is read from the fitted curve at half-maximal effect; % is scaled to controls: 0 for no effect and ±100 for the full control effect
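P. falciparum expressing integrated firefly luciferase grown in erythrocytes (2% hematocrit, 0.05% parasitemia final) with compounds for 96 hours at 37 C, 5% CO2. Growth inhibition read as loss of luminescence after adding luciferase detection reagent.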
NS1 inh: qHTS Assay for Inhibitors of Influenza NS1 Protein Function | Potency, µM (highest dose often 46.1 µM), for the others: at the top dose activity, positive = more growth | 270,000 compounds, 0.4% hits | AID 2326, 2010; calls by dose curve; also: potency is read from the fitted curve at half-maximal effect; actives are rising curves; nearly all actives have a fitted effect of over 50% in size
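In this qHTS, NS1 from influenza A is expressed in budding yeast, where it slows growth. Cells are switched from glucose to 2% galactose medium (pH 6.0, -URA), treated with compound, and growth recovery is read at OD600.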
Pf growth 48h: Primary qHTS for delayed death inhibitors of the malarial parasite plastid, 48 hour incubation | P. falciparum luciferase growth in erythrocytes, 48 h | Potency, µM (titrated, usually from 28.7 µM), without a hit: at the highest dose activity change, negative = inhibition, actives largely listed as inhibitors | 310,000 compounds, 5.9% hits | AID 504832, 2011; also: potency is read from the fitted curve at half-maximal effect; % is scaled to controls: 0 for no effect and ±100 for the full control effect
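Luminescence readout; reporter = integrated firefly luciferase in P. falciparum. RBC culture at 2% hematocrit, 0.1% parasitemia final, 37 C/5% CO2; decreased signal taken as growth inhibition.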
Sm TGR inh: qHTS Assay for the Inhibitors of Schistosoma Mansoni Peroxiredoxins; Schistosoma mansoni thioredoxin glutathione reductase (TGR), Q962Y6; purified TGR, DTNB reduction, TNB absorbance 405 nm; Potency, µM (highest dose often 114 µM), for the others: top-dose activity change, negative = inhibition, usual class: inhibitors; 360,000 compounds, 3% hits; also: potency is read from the fitted curve at half-maximal effect; % is scaled to controls: 0 for no effect and ±100 for the full control effect; nearly all actives have a fitted effect of over 60% in size
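Kinetic colorimetric format: TGR-catalysed, NADPH-driven DTNB reduction monitored via TNB absorbance. Enzyme dispensed at 20 nM; compound exposure 15 min at room temperature before reaction start.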
Shiga toxin inh: A qHTS for Small Molecule Inhibitors of Shiga Toxin; Vero cells, Shiga toxin protein synthesis inhibition reporter; inhibition, % at 38.7 µM; 290,000 compounds, 9.2% hits; in the data active = inhibition mostly above about 28%, no sharp cut-off; inactive = mostly below about 43%; also: 0% is about no effect
Active calls of the source: *; i = inactive; ? = inconclusive; / = not tested or not shown; + = active, no number; [ ] = another dose, or the depositor's remark. Sampled rows, rich in hits. Any-hit rate of the full collection: about 21%. Unless noted, calls follow the shape of the dose curve; as a rule, active = well fitted curve in the direction sought with a large enough effect; inconclusive = small, poorly fitted or top-dose-only effect, or another doubt; inactive = no such curve, though single readings can be large; an effect the other way counts as inactive or inconclusive.

SMILES	Cycloheximide cs	Pf growth 96h	NS1 inh	Pf growth 48h	Sm TGR inh	Shiga toxin inh
CCN1CCc2nc(NC(=O)C(c3ccccc3)c3ccccc3)sc2C1	-1.9	8.28µM*	3.5%	/	-17.8%	-25.7
CCN(CC)CCNC(=O)c1ccc2nc(CCc3ccccc3)oc2c1	/	/	/	/	0.4%	/
O=C(Nc1ccc(-c2cn3ccccc3n2)cc1)c1ccc(Cl)cc1	-9.3	?	9.0%	9.7%	-10.1%	9.0
O=C(CN1CCOCC1)Nc1ccc(OC(F)(F)F)cc1	20.9*	-11.6%	6.5%	35.1%	10.1%	27.9
CCOC(=O)c1c(C)[nH]c(C)c1S(=O)(=O)N1CCC(C(=O)Nc2ccccn2)CC1	/	/	/	/	5.6%	/
Cc1cc(Cl)ccc1OCC(=O)N[C@@H](Cc1ccccc1)c1nc2ccccc2[nH]1	-2.1	?	-5.2%	-0.6%	-1.7%	10.9
N/C(=N/OCc1cccc([N+](=O)[O-])c1)c1nonc1N	7.5	17.8%	-12.8%	20.7%	0.1%	16.7
COc1ccc(-c2c(-c3cc(OC)cc(OC)c3)n(C)c3ccc(Br)cc23)cc1	/	34.6%	/	0.1%	2.2%	/
CCC(CC)NC(=O)c1cccc(Oc2ccccc2)c1	18.9	-22.1%	/	-23.5%	2.8%	30.9*
O=C(Nc1nc(-c2cccnc2)cs1)c1ccccc1Cl	-2.0	5.1%	1.0%	?	12.5%	18.2
COc1ccccc1Nc1nc(C2(C)CCC(=O)O2)cs1 (stereo unspecified)	52.4*	1.2%	-5.7%	60.2%	3.0%	62.1*
CCN(c1ccccc1)S(=O)(=O)c1ccc(Cl)c(NC(=O)COC(=O)c2ccc(O)cc2)c1	-0.5	11.7µM*	11.7%	?	-3.5%	19.7
CCCCN(C)C(=S)Nc1ccc2nc(N3CCN(CC)CC3)cc(C)c2c1	12.6	?	-1.6%	?	4.4%	82.3*
C/C(=N\NC(=O)c1nnn(-c2nonc2N)c1CN(C)c1ccccc1)c1ccccn1	2.4	5.22µM*	-11.2%	13.1µM*	7.3%	-16.1
Cc1ccc(-c2nc(C)sc2CC(=O)NCc2ccco2)cc1	0.5	/	-6.6%	17.2%	22.4µM*	21.3
CC[n+]1c(/C=C/N(C)c2ccccc2)sc2ccc(Cl)cc21	-1.8	0.131µM*	-37.7%	0.104µM*	-23.5%	1.7
Cc1[nH]nc(NCCO)c1[N+](=O)[O-]	0.6	43.4%	/	1.5%	16.9%	-5.1
Cc1cccc(C(=O)OCC(=O)N2CCCCCC2)c1O	/	i	/	i	6.0%	/
CC(C)(C)OC(=O)N1CCC(c2c(C(=O)NCC3CCN(C4CCCC4)C3)cnn2-c2ccc(F)cc2)CC1 (stereo unspecified)	1.3	-10.2%	3.0%	2.62µM*	-23.8%	-12.7
COc1ccc(-c2oc3ncn4nc(COc5ccc(C)cc5)nc4c3c2-c2ccc(OC)cc2)cc1	/	/	/	/	2.5%	/
CCC1(c2ccc(Cl)cc2)NC(=S)N(c2ccc(C)c(C)c2)N1 (stereo unspecified)	-3.1	-13.2%	1.4%	-8.2%	-26.6%	10.9
CSc1c(SCc2ccccc2)cnn(-c2ccccc2)c1=O	2.4	-10.5%	-5.2%	-21.5%	-1.2%	-12.0
CC1CCCC(C)N1C(=O)COc1ccc(C(=O)N/N=C/c2ccc(C(=O)O)cc2)cc1 (stereo unspecified)	5.7	?	/	-10.3%	3.2%	-5.5
Cc1ccc(C(=O)Nc2cccc(C(=O)O)c2)cc1S(=O)(=O)N1CCOCC1	23.6*	/	9.0%	244.2%	6.9%	39.1
O=C(c1[nH]ncc1-c1cccc(Br)c1)C1CO1 (stereo unspecified)	+	?	-1.8%	14.7µM*	11.2µM*	13.5
SMILES	Cycloheximide cs	Pf growth 96h	NS1 inh	Pf growth 48h	Sm TGR inh	Shiga toxin inh
CCn1ncc(CN2CCN(Cc3cccc(OC)c3)C(CCO)C2)c1C (stereo unspecified)	-0.9	7.38µM*	0.5%	0.1%	-24.3%	10.2
COc1ccc(N=C2SC(CC(=O)Nc3ccc(F)cc3)C(=O)N2Cc2ccco2)cc1 (stereo unspecified)	11.7	?	7.6%	?	?	28.3
CC1CCCN(C(=O)c2sc3cc([N+](=O)[O-])ccc3c2Cl)C1 (stereo unspecified)	32.1*	21.7%	-10.0%	?	-0.6%	84.8*
Cc1c(C(=O)Nc2ccc(S(=O)(=O)NCC3CCCO3)cc2)cccc1[N+](=O)[O-] (stereo unspecified)	-2.0	-53.8%	1.5%	-16.1%	1.9%	-2.2
COc1cccc(N=Cc2c(O)n(Cc3ccco3)c(=O)[nH]c2=O)c1	-1.2	-12.6%	1.7%	-26.7%	25.1µM*	-3.0
CCOc1ccccc1CNC(=O)c1cn(-c2ccc(OC)cc2)c(=O)c2ccccc12	/	/	/	/	0.1%	/
